Laboratory results taken from PubChem BioAssay AID1159606 (Sanford-Burnham Center for Chemical Genomics, 2016).
In all, about 360,000 compounds went through this assay and about 7,300 (2%) were called active. Rule as the data show it: active = inhibition above about 50%; inactive = the rest. This excerpt belongs to a sample that is enriched for actives.

Test: inhibitors of TWEAK-Fn14 signaling, primary screen, luciferase reporter cells, uHTS (AID 1159606)
Conditions: TWEAK-stimulated Fn14 reporter cells, luciferase luminescence, 8 h; at 10 µM; hits give high values

inhibition, active:
Cc1nc(Nc2ccc3c(c2)OCCO3)c2nnn(Cc3ccccc3Cl)c2n1 94.4%
O=C(c1ccc(F)cc1)n1c(=S)nc2ccccn21 78.2%
CCc1ccc(-c2nc(SCC(=O)NC3CCCC3)n[nH]2)cc1 66.6%
O=C(Oc1ccc(-c2nc(-c3ccccn3)no2)cc1)c1ccccc1 92.9%
O=C(Nc1nc(-c2ccc3c(c2)OCO3)cs1)c1ccncc1 57.8%
O=C(O)c1ccc2c(c1)C(=O)N(c1ccc(/C=C/C(=O)c3ccccc3)cc1)C2=O 75.5%
O=C(NCC1CCCO1)c1cc2c([nH]c3ccccc32)c(-c2ccc(F)cc2)n1 (configuration not stated) 51%
COc1ccc(-c2cn[nH]c2-c2ccc(OC)cc2)cc1 80.3%
Cc1ccc(-n2c(SCC(=O)N3CCC(C(=O)O)CC3)nc3ccccc3c2=O)cc1C 58.6%
COc1ccc(-c2csc(Nc3ccccn3)n2)cc1 68.4%
Cc1ccc(OCCCC(=O)Nc2ccc3c(c2)OCCO3)cc1 63.9%

inhibition, inactive:
Cc1ccc(CN2CCCOCCS2(=O)=O)cc1 -9.75%
Cc1ccc(-c2nc3ccc(Cl)cn3c2Cc2ccccc2)cc1 -22%
COc1ccc(-c2nn(C)c(=O)c3ccccc23)cc1CNC(=O)C1CCCCC1 -37.6%
Cc1ccc(C2=NN(C(=O)COc3ncnc4ccccc34)C(c3ccco3)C2)cc1 (configuration not stated) -54.3%
CCOc1ccc(CN2CCNC(=O)C2CC(=O)NCCCC2CCCC2)cc1 (configuration not stated) 7.15%
CC(=O)C12CC(C)=C(C)CC1CC1C3CCC4=CC(=O)CCC4(C)C3CCC12C (configuration not stated) -12.9%
CCN(CC(=O)NC1CCS(=O)(=O)C1)c1nc(-c2cccnc2)nc2ccccc12 (configuration not stated) 0.56%
COc1ccc(CCNC(=O)CCC(=O)NC2CCCCC2)cc1OC 4.09%
O=C1NC[C@H](Cc2ccc(O)cc2)N(C[C@@H]2CCCN2C[C@H](Cc2ccccc2)N2C[C@H](Cc3ccccc3)N(CC3CCCCC3)C(=O)C2=O)C1=O -9.41%
Cn1cnc2c1c(=O)n(Cc1c(Cl)cccc1Cl)c(=O)n2C -7.11%
O=S(=O)(c1ccccc1)N1CN(Cc2ccc(F)cc2)c2nc3ccccc3nc21 11%
O=C(Nc1ccccc1C(=O)N1CCOCC1)c1ccc(CSc2ccccc2)cc1 -16.9%
CCCCN(C)CCNC(=O)C1CCCN(S(=O)(=O)c2cccc3nsnc23)C1 (configuration not stated) -0.5%
CC(C(=O)NCC1CCCCC1)N(C)Cc1cccc(Cl)c1 (configuration not stated) -0.37%
COc1cccc(NS(=O)(=O)c2ccc3[nH]cc(C(=O)NCCCOC(C)C)c(=O)c3c2)c1 -0.08%
C[C@@H]1CN([C@@H](C)CO)C(=O)c2cc(NS(C)(=O)=O)ccc2O[C@@H](C)CCCCO[C@H]1CN(C)C(=O)Nc1ccc2c(c1)OCO2 -5.22%
CCCCc1ccc(NS(=O)(=O)c2cccc(C(=O)N3CCCN(C)CC3)c2)cc1 13.3%
CCCCC[C@H](C)N1C[C@@H](COCc2ccccc2)Oc2cc(N3CCC[C@@H]3CO)ccc2S1(=O)=O 9.1%
COc1ccc(-c2c(C)cc3oc(=O)cc(-c4ccccc4)c3c2C)cc1F -37%
COc1ccc(N2C(=O)C(O)C2c2ccc(C)cc2)cc1 (configuration not stated) 6.39%
CS(=O)(=O)/C(C#N)=C/c1cccn1S(=O)(=O)c1ccc([N+](=O)[O-])cc1 -15.1%
Cc1cc(N2C(=O)c3ccc(C(=O)NCc4ccccc4)cc3C2=O)no1 -3.3%
Cc1ccsc1C(=O)OCC(=O)Nc1cccc(F)c1 -31.6%
Cc1ccc(S(=O)(=O)Nc2ccccc2CNc2c(C)n(C)n(-c3ccccc3)c2=O)cc1 12.4%
C[C@H]1COc2cc(N3CCSCC3)ccc2S(=O)(=O)N1 -13.1%
CCN(CC)C(=O)[C@H]1C[C@H](CC(=O)NCC23CC4CC(CC(C4)C2)C3)C(=O)N2CCc3c([nH]c4cc(CCC(=O)N(C)C)ccc34)[C@]12C 6.21%
CC(=O)OCCN(CCCn1c(-c2ccncc2)nc2ccccc21)c1nc(-c2ccc(C)cc2)cs1 4.36%
Cn1c(=O)c2cc(NC(=O)NCCc3cccs3)ccc2n1Cc1cccc(C(F)(F)F)c1 4.52%
Cc1ccc(-c2nc(-c3cccnc3)sc2CC(=O)Nc2ccc(C)c(Cl)c2)cc1 -0.71%
FC(F)(F)c1ccccc1Cc1c(-c2ccccc2)nc2c3ccccc3ccn12 8.37%
CCc1ccc(-c2nnn(Cc3nc4ccccc4s3)n2)cc1 -5.59%
Cc1ccc(Sc2ccc(NC(=O)c3ccc(F)cc3)cc2C#N)cc1 -7.53%
CCCn1c(N)c(N(CCOC)C(=O)C2CCCC2)c(=O)[nH]c1=O -6.44%
CC(C)CC(CO)N1CCN(C(=O)c2ccc(Cl)cc2Cl)CCC1=O (configuration not stated) 10.3%
CN(C)NC(=O)c1csnc1-c1c(Cl)cccc1Cl 4.17%
CC(=O)Nc1ccc(NC(=O)COC(=O)c2ccccc2C(=O)c2ccccc2)cc1 16.1%
O=S(=O)(NCc1ccccn1)c1ccc(Br)s1 -7.41%
COc1ccc(N(CCC(=O)NCCc2ccccc2)S(=O)(=O)c2ccc(C)cc2C)cc1 -9.44%
CCCCn1c(N)c(N(CCOC)C(=O)CSCC(=O)Nc2cccc(C)c2)c(=O)[nH]c1=O 4.51%
Cc1ccc2c(c1)N(CC(=O)N1CCC(O)CC1)C(=O)CO2 33.3%
CN(C(=O)COC(=O)Cn1cnc2c1c(=O)n(C)c(=O)n2C)C1(C#N)CCCCC1 -7.55%
O=c1c2cc(Br)ccc2nc(-c2cccc(Cl)c2)n1O 12.1%
O=C(COC(=O)c1ccncc1)c1ccccc1 -3.5%
O=C(C(c1ccccc1)c1ccccc1)N1CCN(CC(O)COc2ccccc2)CC1 (configuration not stated) 3.97%
CCc1cccc(CC)c1NC(=O)COc1ccccc1C(=O)c1cc(C#N)c(=O)n(C2CCCCC2)c1 19.8%
CC(C)(C)OC(=O)C[C@@H]1C/C=C\C[C@@H](CC(=O)NCCO)C(=O)N[C@H](Cc2c[nH]c3ccccc23)COC1=O -8.05%
